Test results published in PubChem BioAssay (NCI).
About 79,000 compounds went through this panel and 15% of them were active in at least one assay; those are over-represented in the sample as a whole. Values without a mark were called inactive. Active and inactive are the calls of the source. Rule as the data show it: active = growth inhibition above about 70%; inactive = the rest.

Assays:
[1] = NCI Yeast Anticancer Drug Screen. Data for the rad52 strain (AID 147);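 also: 0% = growth of vehicle-treated control cultures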; settings: S. cerevisiae rad52 mutant growth inhibition, hits give high values
In short: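 Here a repair-compromised yeast strain receives each compound; its growth is then quantified and normalised to vehicle-only controls.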

[2] = NCI Yeast Anticancer Drug Screen. Data for the wt1 strain (AID 149);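 also: 0% = growth of vehicle-treated wt1 cultures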; settings: S. cerevisiae wt1 strain (SPY 50644) growth inhibition, hits give high values
In short: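 Each compound is tested on wt1 yeast and the loss of growth versus vehicle gives the inhibition value.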

[3] = NCI Yeast Anticancer Drug Screen. Data for the rad50EPP+ strain (AID 151);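 also: 0% = growth of vehicle-treated control cultures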; settings: S. cerevisiae rad50 mutant strain, hits give high values
In short: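 Read-out is yeast growth inhibition relative to vehicle; cells used were the rad50EPP+ strain.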

[4] = NCI Yeast Anticancer Drug Screen. Data for the mgt1 strain (AID 153); settings: S. cerevisiae mgt1 mutant growth inhibition, hits give high values
In short: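 Measured: inhibition of mgt1 yeast growth by compound, normalized to vehicle-treated cultures.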

[5] = NCI Yeast Anticancer Drug Screen. Data for the rad50 strain (AID 155);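 also: 0% = growth of vehicle-only cultures of the same strain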; settings: S. cerevisiae rad50 strain growth inhibition, hits give high values
In short: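 Vehicle-treated cultures provide the reference for the growth inhibition reported for compound-exposed, repair-deficient yeast.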

[6] = NCI Yeast Anticancer Drug Screen. Data for the mec2-1 strain (AID 157); settings: S. cerevisiae mec2-1 strain, hits give high values
In short: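 Using mec2-1 yeast: add compound, measure growth, express inhibition versus vehicle-treated cultures.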

[7] = NCI Yeast Anticancer Drug Screen. Data for the rad14 strain (AID 159);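 also: 0% = growth of vehicle-treated control cultures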; settings: S. cerevisiae rad14 strain growth inhibition, hits give high values
In short: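 Inhibition of growth is reported for a repair-deficient yeast mutant following compound treatment, calculated relative to cultures that received vehicle.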

[8] = NCI Yeast Anticancer Drug Screen. Data for the sgs1 mgt1 strain (AID 161);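 also: 0% = growth of cultures given vehicle only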; settings: S. cerevisiae sgs1 mgt1 strain, hits give high values
In short: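 Growth of a repair-deficient yeast mutant was monitored after compound treatment and expressed as inhibition relative to vehicle-treated cultures.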

[9] = NCI Yeast Anticancer Drug Screen. Data for the cln2 rad14 strain (AID 165);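 also: 0% = growth equal to vehicle treated cultures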; settings: S. cerevisiae cln2 rad14 strain, hits give high values
In short: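 Yeast strain cln2 rad14, bearing defects in cell cycle control and DNA repair, serves as the test system; values reflect growth inhibition compared with vehicle.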

[10] = NCI Yeast Anticancer Drug Screen. Data for the bub3 strain (AID 167); settings: S. cerevisiae bub3 mutant strain, hits give high values
In short: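 Mutant yeast screening strain plus compound; vehicle-treated cultures serve as the 0% inhibition reference.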

[11] = NCI Yeast Anticancer Drug Screen. Data for the wt2 strain (AID 169); settings: S. cerevisiae wt2 strain growth inhibition, hits give high values
In short: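 Treated yeast vs. vehicle-treated yeast: growth inhibition determined.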

[12] = NCI Yeast Anticancer Drug Screen. Data for the mlh1 strain (AID 171);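 also: 0% = growth of vehicle-treated control cultures of the same strain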; settings: S. cerevisiae mlh1 strain growth inhibition, hits give high values
In short: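 A yeast strain with a defined genetic lesion serves as the test organism. Cultures receive compound or vehicle, and growth is measured.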

[13] = NCI Yeast Anticancer Drug Screen. Data for the sgs1 strain (AID 173);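 also: 0% = growth of vehicle-only control cultures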; settings: S. cerevisiae sgs1 mutant, hits give high values
In short: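 A genetically defined yeast mutant is incubated with the test compound, and its growth is compared to that of the same strain given vehicle.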

[14] = NCI Yeast Anticancer Drug Screen. Data for the mlh1 rad18 strain (AID 175); settings: S. cerevisiae mlh1 rad18 strain growth inhibition, hits give high values
In short: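 Steps: expose repair-defective yeast to compound; measure growth; express inhibition against vehicle-treated controls.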

[15] = NCI Yeast Anticancer Drug Screen. Data for the rad18 strain (AID 177); settings: S. cerevisiae rad18 mutant growth inhibition, hits give high values
In short: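 Measured value is growth inhibition of a yeast strain bearing a DNA repair alteration, referenced to vehicle-treated cells.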

[16] = at 5.0 µM (retest, dose inferred, filed as 0.5)
[17] = at 50.0 µM (retest, dose inferred, filed as 5.0)

CC(=O)Nc1ccc2c(c1)C(=Nc1ccc(C(=O)O)cc1)c1ccccc1-2
growth inhibition ([1]; at 1.2 µM): -4%
growth inhibition ([1]; at 3.7 µM): -2%
growth inhibition ([1]; at 11.0 µM): 4%
growth inhibition ([1]; at 33.0 µM): 47%
growth inhibition ([1]; at 100.0 µM): 96% (active)
growth inhibition ([2]; at 1.2 µM): 1%
growth inhibition ([2]; at 3.7 µM): 6%
growth inhibition ([2]; at 11.0 µM): 5%
growth inhibition ([2]; at 33.0 µM): 13%
growth inhibition ([2]; at 100.0 µM): 51%
growth inhibition ([3]; at 1.2 µM): 0%
growth inhibition ([3]; at 3.7 µM): 7%
growth inhibition ([3]; at 11.0 µM): 28%
growth inhibition ([3]; at 33.0 µM): 67%
growth inhibition ([3]; at 100.0 µM): 92% (active)
growth inhibition ([4]; at 1.2 µM): -2%
growth inhibition ([4]; at 3.7 µM): -5%
growth inhibition ([4]; at 11.0 µM): -5%
growth inhibition ([4]; at 33.0 µM): 3%
growth inhibition ([4]; at 100.0 µM): 91% (active)
growth inhibition ([5]; at 1.2 µM): -1%
growth inhibition ([5]; at 3.7 µM): 0%
growth inhibition [5, 16]: 6%
growth inhibition ([5]; at 11.0 µM): 9%
growth inhibition ([5]; at 33.0 µM): 47%
growth inhibition [5, 17]: 52%
growth inhibition ([5]; at 50.0 µM): 91% (active)
growth inhibition ([5]; at 100.0 µM): 95% (active)
growth inhibition ([6]; at 1.2 µM): 1%
growth inhibition ([6]; at 3.7 µM): 4%
growth inhibition [6, 16]: -3%
growth inhibition ([6]; at 11.0 µM): 9%
growth inhibition ([6]; at 33.0 µM): 22%
growth inhibition [6, 17]: 57%
growth inhibition ([6]; at 50.0 µM): 65.8%
growth inhibition ([6]; at 100.0 µM): 78% (active)
growth inhibition ([7]; at 1.2 µM): -2%
growth inhibition ([7]; at 3.7 µM): 1%
growth inhibition ([7]; at 11.0 µM): 5%
growth inhibition ([7]; at 33.0 µM): 30%
growth inhibition ([7]; at 100.0 µM): 97% (active)
growth inhibition [8, 16]: -15%
growth inhibition [8, 17]: 6%
growth inhibition ([8]; at 50.0 µM): 74% (active)
growth inhibition [9, 16]: -8%
growth inhibition [9, 17]: 8%
growth inhibition ([9]; at 50.0 µM): 43.9%
growth inhibition ([10]; at 1.2 µM): -2%
growth inhibition ([10]; at 3.7 µM): -5%
growth inhibition [10, 16]: -7%
growth inhibition ([10]; at 11.0 µM): 0%
growth inhibition ([10]; at 33.0 µM): 11%
growth inhibition [10, 17]: 23%
growth inhibition ([10]; at 50.0 µM): 91.6% (active)
growth inhibition ([10]; at 100.0 µM): 50%
growth inhibition ([11]; at 1.2 µM): -2%
growth inhibition ([11]; at 3.7 µM): -2%
growth inhibition ([11]; at 11.0 µM): -2%
growth inhibition ([11]; at 33.0 µM): 9%
growth inhibition ([11]; at 100.0 µM): 93% (active)
growth inhibition ([12]; at 1.2 µM): -3%
growth inhibition ([12]; at 3.7 µM): 1%
growth inhibition ([12]; at 11.0 µM): 2%
growth inhibition ([12]; at 33.0 µM): 15%
growth inhibition ([12]; at 100.0 µM): 90% (active)
growth inhibition ([13]; at 1.2 µM): -1%
growth inhibition ([13]; at 3.7 µM): 2%
growth inhibition ([13]; at 11.0 µM): 9%
growth inhibition ([13]; at 33.0 µM): 25%
growth inhibition ([13]; at 100.0 µM): 95% (active)
growth inhibition [14, 16]: -7%
growth inhibition [14, 17]: 73% (active)
growth inhibition ([14]; at 50.0 µM): 91.1% (active)
growth inhibition ([15]; at 1.2 µM): 5%
growth inhibition ([15]; at 3.7 µM): 15%
growth inhibition ([15]; at 11.0 µM): 47%
growth inhibition ([15]; at 33.0 µM): 85% (active)
growth inhibition ([15]; at 100.0 µM): 96% (active)

OC(COc1cccc2ccccc12)CN1CCOCC1 (stereo unspecified)
growth inhibition ([1]; at 1.2 µM): 15%
growth inhibition ([1]; at 3.7 µM): 32%
growth inhibition ([1]; at 11.0 µM): 44%
growth inhibition ([1]; at 33.0 µM): 51%
growth inhibition ([1]; at 100.0 µM): 50%
growth inhibition ([2]; at 1.2 µM): 13%
growth inhibition ([2]; at 3.7 µM): 23%
growth inhibition ([2]; at 11.0 µM): 30%
growth inhibition ([2]; at 33.0 µM): 31%
growth inhibition ([2]; at 100.0 µM): 30%
growth inhibition ([3]; at 1.2 µM): -5%
growth inhibition ([3]; at 3.7 µM): -6%
growth inhibition ([3]; at 11.0 µM): -9%
growth inhibition ([3]; at 33.0 µM): -9%
growth inhibition ([3]; at 100.0 µM): -3%
growth inhibition ([4]; at 1.2 µM): 8%
growth inhibition ([4]; at 3.7 µM): 26%
growth inhibition ([4]; at 11.0 µM): 42%
growth inhibition ([4]; at 33.0 µM): 52%
growth inhibition ([4]; at 100.0 µM): 55%
growth inhibition ([5]; at 1.2 µM): 11%
growth inhibition ([5]; at 3.7 µM): 19%
growth inhibition [5, 16]: 54%
growth inhibition ([5]; at 11.0 µM): 42%
growth inhibition ([5]; at 33.0 µM): 37%
growth inhibition [5, 17]: 78% (active)
growth inhibition ([5]; at 50.0 µM): 71.5% (active)
growth inhibition ([5]; at 100.0 µM): 36%
growth inhibition ([6]; at 1.2 µM): 9%
growth inhibition ([6]; at 3.7 µM): 17%
growth inhibition [6, 16]: 24%
growth inhibition ([6]; at 11.0 µM): 23%
growth inhibition ([6]; at 33.0 µM): 27%
growth inhibition [6, 17]: 46%
growth inhibition ([6]; at 50.0 µM): 37%
growth inhibition ([6]; at 100.0 µM): 39%
growth inhibition ([7]; at 1.2 µM): 41%
growth inhibition ([7]; at 3.7 µM): 39%
growth inhibition ([7]; at 11.0 µM): 45%
growth inhibition ([7]; at 33.0 µM): 49%
growth inhibition ([7]; at 100.0 µM): 52%
growth inhibition [8, 16]: 43%
growth inhibition [8, 17]: 71% (active)
growth inhibition ([8]; at 50.0 µM): 46.5%
growth inhibition [9, 16]: 14%
growth inhibition [9, 17]: 59%
growth inhibition ([9]; at 50.0 µM): 73.5% (active)
growth inhibition ([10]; at 1.2 µM): 8%
growth inhibition ([10]; at 3.7 µM): 25%
growth inhibition [10, 16]: 35%
growth inhibition ([10]; at 11.0 µM): 29%
growth inhibition ([10]; at 33.0 µM): 57%
growth inhibition [10, 17]: 60%
growth inhibition ([10]; at 50.0 µM): 49.1%
growth inhibition ([10]; at 100.0 µM): 47%
growth inhibition ([11]; at 1.2 µM): 17%
growth inhibition ([11]; at 3.7 µM): 27%
growth inhibition ([11]; at 11.0 µM): 32%
growth inhibition ([11]; at 33.0 µM): 39%
growth inhibition ([11]; at 100.0 µM): 35%
growth inhibition ([12]; at 1.2 µM): 11%
growth inhibition ([12]; at 3.7 µM): 21%
growth inhibition ([12]; at 11.0 µM): 33%
growth inhibition ([12]; at 33.0 µM): 18%
growth inhibition ([12]; at 100.0 µM): 37%
growth inhibition [14, 16]: 37%
growth inhibition [14, 17]: 49%
growth inhibition ([14]; at 50.0 µM): 37.3%
growth inhibition ([15]; at 1.2 µM): 32%
growth inhibition ([15]; at 3.7 µM): 39%
growth inhibition ([15]; at 11.0 µM): 55%
growth inhibition ([15]; at 33.0 µM): 64%
growth inhibition ([15]; at 100.0 µM): 51%
